Laboratory results reported in PubChem BioAssay (NCI).
The panel holds about 79,000 compounds, 15% with a hit somewhere; the sample as a whole holds those more often. No stated cut-off is given here; in the data, active means growth inhibition above about 70%; inactive means the rest.

Assays:
[1] = NCI Yeast Anticancer Drug Screen. Data for the rad50 strain (AID 155);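 further: 0% = growth of vehicle-only cultures of the same strain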; settings: S. cerevisiae rad50 strain growth inhibition; at 50.0 µM; stronger effect = higher value
Procedure, shortened: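 Genetically altered yeast (DNA repair pathway); compound treatment; growth inhibition vs vehicle ctrl.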

[2] = NCI Yeast Anticancer Drug Screen. Data for the mec2-1 strain (AID 157); settings: S. cerevisiae mec2-1 strain, at 50.0 µM, stronger effect = higher value
Procedure, shortened: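 mec2-1 yeast strain, carrying an alteration in DNA damage repair or cell cycle control, was exposed to compounds; growth inhibition was measured relative to vehicle-treated controls.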

[3] = NCI Yeast Anticancer Drug Screen. Data for the sgs1 mgt1 strain (AID 161);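 further: 0% = growth of cultures given vehicle only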; settings: S. cerevisiae sgs1 mgt1 strain, at 50.0 µM, stronger effect = higher value
Procedure, shortened: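 Yeast cells carrying a defined DNA-repair defect were exposed to test compounds. Growth inhibition was measured relative to vehicle-treated controls.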

[4] = NCI Yeast Anticancer Drug Screen. Data for the cln2 rad14 strain (AID 165);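 further: 0% = growth equal to vehicle treated cultures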; settings: S. cerevisiae cln2 rad14 strain, at 50.0 µM, stronger effect = higher value
Procedure, shortened: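 Yeast carrying cln2 and rad14 alterations (cell cycle control and DNA damage repair) were exposed to compounds. Growth inhibition was measured against vehicle-treated controls.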

[5] = NCI Yeast Anticancer Drug Screen. Data for the bub3 strain (AID 167); settings: S. cerevisiae bub3 mutant strain, at 50.0 µM, stronger effect = higher value
Procedure, shortened: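 Yeast carrying a defined mutation is treated with each compound, and growth is compared with that of vehicle-exposed cells to give inhibition.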

[6] = NCI Yeast Anticancer Drug Screen. Data for the mlh1 rad18 strain (AID 175); settings: S. cerevisiae mlh1 rad18 strain growth inhibition; at 50.0 µM; stronger effect = higher value
Procedure, shortened: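 Growth inhibition of the yeast strain was measured after compound exposure and expressed relative to vehicle-treated controls. The strain carries defined defects in DNA damage repair.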

Measured: growth inhibition

C/C(=N/N(C=O)C[n+]1ccccc1)C(CN(CC(C)C)CC(C)C)C(=O)Nc1ccc(C)cc1C (stereo unspecified)
inactive: [1] -10.4% | [2] 40% | [3] -14.5% | [4] 31.5% | [5] 19.9% | [6] 19.9%

COc1ccc(NC(=O)/C(Cc2cc(=O)oc3cc(O)ccc23)=N\NC(C)(C)C)c(OC)c1
inactive: [1] -4.4% | [2] 2.8% | [3] 9.3% | [4] 4% | [5] -1.8% | [6] 7.3%

CSCCC(N)=O
inactive: [1] -10.2% | [2] -6.95% | [3] 9.8% | [4] 0.05% | [5] -16.8% | [6] 2.9%

Cn1c(=O)c(C(=O)NC23CC4CC(CC(C4)C2)C3)c(O)c2ccccc21
inactive: [1] -44.2% | [2] -37% | [3] -46.5% | [4] -16.3% | [5] -53% | [6] -19.9%

CC(=O)c1c(O)c(Nc2ccccc2)cc2nc3ccccc3nc12
inactive: [1] -4.45% | [2] 3.95% | [3] -0.4% | [4] -10.3% | [5] -8.75% | [6] -23.3%

COc1ncn(C2CC(OC(=O)c3ccc(C)cc3)C(COC(=O)c3ccc(C)cc3)O2)c(=O)n1 (stereo unspecified)
inactive: [1] -8.3% | [2] -9.1% | [3] -14.7% | [4] -22.4% | [5] -0.6% | [6] -3.05%

CC1CCc2c(ccc3ccccc23)C1 (stereo unspecified)
inactive: [1] -0.25% | [2] -16.4% | [3] -3.55% | [4] -4.55% | [5] -16.8% | [6] -2.05%

CS/C(=C/c1ccc2ccccc2[n+]1C)N1CCN(C)CC1
inactive: [1] -3.3% | [2] -1.25% | [3] -8.15% | [4] -12.9% | [5] -3% | [6] -0.2%

CC1=CC(C)(C)NC(=S)N1c1ccc(O)cc1
inactive: [1] 0% | [2] -14.8% | [3] 11.3% | [4] -24.8% | [5] 6.8% | [6] 15.8%

Cc1ccc(-n2ncc3c(N)ncnc32)cc1
inactive: [1] 10.2% | [2] 12.4% | [3] 2.6% | [4] -19% | [5] -7.8% | [6] -14.2%

CCOc1ccc(N2CC(=O)N3CCCC(c4ccccc4)N3C(=O)C2)cc1 (stereo unspecified)
inactive: [1] -23.7% | [2] -10.9% | [3] 13.4% | [4] 4.9% | [5] 12.1% | [6] 8.55%

COc1ccc(N2C(=O)C3c4[nH]c5ccccc5c4C4CCCCCCC4C3C2=O)cc1 (stereo unspecified)
inactive: [1] 50.1% | [2] 25.9% | [3] 22.6% | [4] -8.9% | [5] 11.9% | [6] 28.6%

CS/C(=N/N=C/c1ccc2ccccc2n1)SS/C(=N/N=C\c1ccc2ccccc2n1)SC
inactive: [1] -8.05% | [2] 13.8% | [3] -12.4% | [4] -19.9% | [5] -0.3% | [6] -39.9%

COC(=O)/C=C(\C)Nc1cccc([N+](=O)[O-])c1
inactive: [1] -15.2% | [2] -0.65% | [3] -18.9% | [4] -36.9% | [5] -0.75% | [6] -7.3%

CC(=O)OCc1ccc(C)c(COC(C)=O)c1
inactive: [1] 3.45% | [2] -20.6% | [3] -9.4% | [4] 3.8% | [5] 1.1% | [6] -9.4%

N#CCc1nc2ccccc2[nH]1
inactive: [1] 7.95% | [2] -6.95% | [3] -9.35% | [4] 3.1% | [5] 6.25% | [6] 3.3%

COc1cc(CC(=O)O)ccc1O
inactive: [1] 11.8% | [2] -21.3% | [3] -26.7% | [4] -18.4% | [5] 1.45% | [6] -0.55%

COCCCNc1ccc([N+](=O)[O-])cn1
inactive: [1] -21.4% | [2] -40.6% | [3] -20.4% | [4] 2.2% | [5] -13% | [6] -14.4%

CCC(C(N)C(=O)O)C(F)(F)F (stereo unspecified)
inactive: [1] -19.4% | [2] -32.1% | [3] 1.4% | [4] 4.25% | [5] -22.1% | [6] -6.55%

CCCc1cc(-c2ccc(-c3cc(CCC)c(C=O)[nH]3)s2)[nH]c1C=O
inactive: [1] -19% | [2] -19.6% | [3] -31% | [4] -4.9% | [5] -20.1% | [6] -46.9%

[Cl][Pt+2][Cl].[NH-]C1CCC1[NH-] (stereo unspecified)
inactive: [1] 4.7% | [2] -9.3% | [3] -12% | [4] -24.4% | [5] -4.1% | [6] 10.5%
